The source of these data is the supplement of paper PMC6522484.

For experiment [1], the system named is DLD1. The experiment in a line: cell viability (CellTiter-Glo) relative to plate median (fraction of plate median); higher = more viable cells. Conditions: 5 µM; treatment time 24 h; reporter: 7TFP. An outline of the steps: (§1)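 Values are well luminescence normalised to the plate median, from either a firefly luciferase or a CellTiterGlo readout on parallel plates. The cells, colorectal cancer lines stably transduced with lentiviral 7TFP or TCF4/Wnt firefly luciferase reporters, were treated with library compounds at a final 5 µM for 24 h. The mean of two independent replicates is listed.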

For experiment [2], the system named is HCT116. The description is as above. Conditions: 5 µM; treatment time 24 h; reporter: TCF4/Wnt. An outline of the steps: as §1
In experiment [3] the test system is SW480. The description is as above. Conditions: 5 µM; treatment time 24 h; reporter: 7TFP. The essentials:
as §1

The subject of experiment [4] is DLD1. The experiment in a line: TCF/Wnt firefly luciferase reporter signal relative to plate median (fraction of plate median); higher = higher Wnt reporter signal. Conditions: 5 µM; treatment time 24 h; reporter: 7TFP. The essentials:
as §1
(In general: A reporter such as luciferase makes a cellular process visible.)

The subject of experiment [5] is SW480. The experiment is described as above. Conditions: 5 µM; treatment time 24 h; reporter: 7TFP. An outline of the steps:
as §1

± gives the standard deviation of the averaged measurements.

As to `CC1=CCc2c(cc3oc(C)cc(=O)c3c2O)OC1`, the cell viability is 1 ± 0.084 in experiment [1], 1.02 ± 0.033 in experiment [2] and 1.06 ± 0.071 in experiment [3]. For the same compound, the entries for the “TCF/Wnt firefly luciferase reporter signal” value in experiment [4] and in experiment [5] were 1.18 ± 0.15 and 1.11 ± 0.085, respectively.

`CC1(C)O[C@@H]2C[C@H]3[C@@H]4C[C@H](F)C5=CC(=O)C=C[C@]5(C)[C@@]4(F)[C@@H](O)C[C@]3(C)[C@]2(C(=O)CO)O1`: the results for the cell viability in experiment [1], in experiment [2] and in experiment [3] were 0.955 ± 0.11, 1 ± 0.093 and 0.975 ± 0.05, respectively. In addition, the “TCF/Wnt firefly luciferase reporter signal” value in experiment [4] was 0.974 ± 0.032; in experiment [5] it was 0.944 ± 0.038.

`COc1ccccc1OCC(O)CO` (stereo not given): the cell viability amounted to 0.953 ± 0.015 in experiment [1], 1.08 ± 0.05 in experiment [2] and 1.03 ± 0.052 in experiment [3]. For the same compound, the results for the “TCF/Wnt firefly luciferase reporter signal” value in experiment [4] and in experiment [5] were 1.09 ± 0.028 and 1.01 ± 0.095, respectively.

Consider `Fc1ccc(C(c2ccc(F)cc2)N2CCN(C/C=C/c3ccccc3)CC2)cc1`, for which the cell viability in experiment [1] was 1.06 ± 0.042; in experiment [2] it was 0.962 ± 0.069; in experiment [3] it was 1.06 ± 0.057. For the same compound, the figures for the “TCF/Wnt firefly luciferase reporter signal” value in experiment [4] and in experiment [5] were 0.961 ± 0.18 and 0.917 ± 0.016, respectively.

In the case of `COc1cc2oc3cc(OC)c(OC)c(CC=C(C)C)c3c(=O)c2c(O)c1CC=C(C)C`, the cell viability in experiment [1] is 1.08 ± 0.16; in experiment [2] it was 1 ± 0.078; in experiment [3], 1.02 ± 0.054. Besides, the “TCF/Wnt firefly luciferase reporter signal” value in experiment [4] is 1.1 ± 0.19; in experiment [5], 0.968 ± 0.046.

In the case of `N[C@@H](CCC(=O)N[C@@H](CS)C(=O)NCC(=O)O)C(=O)O`, the cell viability amounted to 1.03 ± 0.042 in experiment [1], 1.06 ± 0.11 in experiment [2] and 1.02 in experiment [3]. The “TCF/Wnt firefly luciferase reporter signal” value is 1.03 in experiment [4] and 1.13 ± 0.13 in experiment [5].

On to `O=C(O)c1cc(O)c(=O)c2c(O)c(O)ccc2c1`, for which the cell viability came out at 1.02 ± 0.028 in experiment [1], 1.04 ± 0.12 in experiment [2] and 1.01 ± 0.035 in experiment [3]. Besides, the entries for the “TCF/Wnt firefly luciferase reporter signal” value in experiment [4] and in experiment [5] were 1.05 ± 0.035 and 1.02 ± 0.021, respectively.

`C/C1=C\CC(C)(C)/C=C/CC2(C)OC2CC1` (stereo not given): the cell viability turned out to be 1.04 ± 0.035 in experiment [1], 0.96 ± 0.099 in experiment [2] and 1.03 ± 0.035 in experiment [3]. In addition, the “TCF/Wnt firefly luciferase reporter signal” value was determined as 1.09 ± 0.12 in experiment [4] and 0.8895 ± 0.00071 in experiment [5].

On to `CC1=C2C(O)C(=O)OC3CC4C(C)(C)C(=O)C=C[C@]4(C)C(CC1)[C@]23C` (stereo not given in full), for which the cell viability in experiment [1] worked out at 0.931 ± 0.015; in experiment [2], 0.97 ± 0.13; in experiment [3], 1.015 ± 0.0071. Also, the “TCF/Wnt firefly luciferase reporter signal” value came out at 1.01 ± 0.14 in experiment [4] and 1.14 ± 0.05 in experiment [5].

Consider `CN(C)c1ccc(O)c2c1C[C@H]1C[C@H]3[C@H](N(C)C)C(O)=C(C(N)=O)C(=O)[C@@]3(O)C(O)=C1C2=O`, for which the cell viability turned out to be 0.991 ± 0.0099 in experiment [1], 1.03 ± 0.09 in experiment [2] and 0.943 ± 0.048 in experiment [3]. Besides, the “TCF/Wnt firefly luciferase reporter signal” value was 1.05 ± 0.042 in experiment [4] and 1.08 ± 0.085 in experiment [5].

In the case of `O=C(O)c1ccccc1Nc1ccccc1`, the cell viability in experiment [1] was 1.08 ± 0.15; in experiment [2], 1.03 ± 0.14; in experiment [3], 1.04 ± 0.057. In addition, the “TCF/Wnt firefly luciferase reporter signal” value in experiment [4] was determined as 1.09 ± 0.099; in experiment [5], 0.911 ± 0.17.

On to `CN1CCC[C@@H]1CCO[C@](C)(c1ccccc1)c1ccc(Cl)cc1`, for which the figures for the cell viability in experiment [1], in experiment [2] and in experiment [3] were 0.982 ± 0.096, 0.917 ± 0.018 and 1.05 ± 0.042, respectively. The “TCF/Wnt firefly luciferase reporter signal” value in experiment [4] is 0.913 ± 0.19; in experiment [5] it was 0.87 ± 0.041.

For the compound `CC(C)C(=O)Nc1ccc([N+](=O)[O-])c(C(F)(F)F)c1`, the cell viability in experiment [1] came to 1.055 ± 0.0071; in experiment [2], 0.984 ± 0.037; in experiment [3] it was 1.02 ± 0.029. The “TCF/Wnt firefly luciferase reporter signal” value in experiment [4] came out at 0.924 ± 0.047; in experiment [5], 0.9955 ± 0.0064.

Turning to `COc1cc2ccc(=O)oc2c(O)c1O`, the cell viability was found to be 0.945 ± 0.077 in experiment [1], 0.908 ± 0.061 in experiment [2] and 0.966 ± 0.062 in experiment [3]. For the same compound, the “TCF/Wnt firefly luciferase reporter signal” value in experiment [4] was 1.04 ± 0.042; in experiment [5] it was 0.9995 ± 0.00071.

Turning to `O=S(=O)(O)c1cc(N=C=S)ccc1/C=C/c1ccc(N=C=S)cc1S(=O)(=O)O`, the cell viability turned out to be 0.952 ± 0.046 in experiment [1], 0.9585 ± 0.0064 in experiment [2] and 1.01 ± 0.03 in experiment [3]. Besides, the results for the “TCF/Wnt firefly luciferase reporter signal” value in experiment [4] and in experiment [5] were 0.981 ± 0.11 and 1.05 ± 0.064, respectively.
